# Measurements reported in PubChem BioAssay AID1259415 (National Center for Advancing Translational Sciences (NCATS), 2018).
# Values joined by “and” are separate entries in the source; they are usually repeats but may differ in a detail not shown here. Equal entries are not always repeated. Out of some 410,000 compounds screened, about 18,000 (4.4%) were called active. Roughly 7% stayed inconclusive and do not appear here. For the sample, actives were picked, then their nearest neighbours and some compounds at random. Values without a mark were called inactive. No stated cut-off is given here; in the data, active means activity change below about -60%; inconclusive means no clear call, values can overlap the other calls; inactive means above about -39%.
# Assay: qHTS Assay for inhibitors of the human cytomegalovirus (HCMV)
# Settings: HFF cells, HCMV-luciferase reporter, 72 h; at 57.5 µM; stronger effect = lower value
# Outline: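 Human foreskin fibroblasts infected with luciferase-reporter HCMV at MOI 1 PFU/cell, compounds at two doses. Luciferase measured 72 h post infection; normalized to buffer-only basal and Salinomycin (10uM) controls.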
# On the % scale 0 is the no-effect control and ±100 the full control effect.
row,SMILES,"activity change, negative = inhibition"
1,CCOC(=O)CC1COCCN1C(=O)c1cc(COc2ccc(F)c(F)c2)on1 (stereo not given),53.9%
2,O=C(NC(Nc1nc2ccc([N+](=O)[O-])cc2s1)(C(F)(F)F)C(F)(F)F)c1ccccc1,-103% (active)
3,Cc1ccc(C)c(S(=O)(=O)N2CCN(c3ncnc4sccc34)CC2)c1,-96.6% (active)
4,CC(=O)c1ccc(NC(=O)COc2ccccc2-c2nc(-c3ccccc3)no2)cc1,13.9%
5,COc1ccc(C(=O)Nc2ccccc2C(=O)N/N=C/c2ccc(O)c(OC)c2)cc1,-71.4% (active)
6,COc1ccc(S(=O)(=O)N2CCCCC2)cc1NC(=O)COc1ccccc1,-25.1%
7,CN1OC[C@@H]2CN(C(=O)C(C)(C)C)[C@H](c3ccc(-n4ccnc4)cc3)C[C@@H]21,22.3%
8,O=C(c1ccc2c(c1)N(Cc1ccc(F)cc1)C(=O)c1ccccc1S2(=O)=O)N1CCN(c2ccccn2)CC1,-76.7% (active) and -91.8% (active)
9,COc1ccc(NC(=O)c2cnc(Nc3ccc(C)c(Cl)c3)c3ccccc23)cc1OC,-10.9%
10,O=C(NCC(F)(F)F)c1ccc(S(=O)(=O)NCCc2ccc3c(c2)OCCO3)cc1,-6.01%
11,COc1ccccc1NC(=O)c1cc(Cl)nnc1Cl,-22.5%
12,CC[C@]12c3[nH]c4ccc(OC)cc4c3CCN1C(=O)C(CC(=O)NCCN1CCOCC1)C[C@@H]2C(=O)N1CCN(C(=O)C2CC2)CC1 (stereo not given in full),3.72%
13,COCCNC(=O)c1ccc2c(c1)N=C(C)c1cc(C)ccc1S2,-83.7% (active)
14,CCc1ccc(NC(=O)CCNS(=O)(=O)c2cccs2)cc1,24.2%
15,CC(C)(C)c1ccc(C(=O)NCC(c2ccc(Cl)cc2)N2CCOCC2)cc1 (stereo not given),-1.98%
16,CN(C)c1cc[n+](Cc2ccccc2)cc1,-86.3% (active)
17,Cc1oc2c(F)c(F)c(F)c(F)c2c1S(=O)(=O)Nc1cccc(C(F)(F)F)c1,-97.8% (active)
18,COc1ccc(C2NC(=O)N(C)C3=C2C(=O)N(c2ccc(C(=O)O)cc2)C3)cc1 (stereo not given),15.3%
19,Cn1c(Cc2cccc3ccccc23)nnc1SCC(=O)N1CCN(c2cccc(Cl)c2)CC1,-71.4% (active)
20,CCc1ccc(OCC(=O)N2CCN(CC(=O)Nc3ccccc3Cl)CC2)cc1,11.8%
21,CC1CCN(CCCNC(=O)CN2C(=O)CSc3ccc(S(=O)(=O)N4CCCCC4)cc32)CC1,16.9% and -5.47%
22,CCc1ccc(-n2nnc(-c3nc(-c4ccccc4)no3)c2C)cc1,168%
23,CCN1CCN(c2cc(C)c3cc(NC(=O)c4cc(Cl)ccc4OC)ccc3n2)CC1,-99.2% (active)

row,SMILES,"activity change, negative = inhibition"
1,O=S(=O)(c1ccc(Br)cc1)c1nnn2c1nc(N1CCOCC1)c1sccc12,18.7%
2,COc1ccc(Cc2nc3ccc(C(=O)NCc4ccccc4C)cc3o2)cc1,-89.9% (active)
3,Cc1ccccc1NC(=O)Cn1cc(C(=O)c2cccs2)c2ccccc21,-22.9%
4,COc1ccc(C(CNC(=O)c2cc(S(=O)(=O)Nc3cccc(C)c3)ccc2C)N2CCCC2)cc1 (stereo not given),-30.6%
5,Cc1nonc1C1CCCN1C(=O)c1cc(COc2cccc(C(F)(F)F)c2)on1 (stereo not given),10.6%
6,CC(C)Cn1c(-c2ccc(S(=O)(=O)N3CCOCC3)cc2)csc1=Nc1cc(Cl)ccc1Cl,0.205%
7,COc1ccc(C(=O)Nc2nc(-c3ccc(S(=O)(=O)N4CCOCC4)cc3)cs2)cc1,-98.4% (active)
8,CC(C)CCN1CCN=C1N(C)C,3.25%
9,Cc1ccc(C)n1-c1nnc(N2CCC(C(=O)NCc3ccc(F)cc3)CC2)s1,29.6%
10,Nc1[nH]c(C(=O)c2ccccc2)c(-c2ccncc2)c1C(=O)NCc1cccc2ccccc12,-19.1%
11,CCN(CC)c1ccc(C2C(C(N)=O)=C(C)Nc3nc(SCc4ccccc4)nn32)cc1 (stereo not given),-90.4% (active)
12,O=C(Nc1ccc2c(c1)OCCO2)C1c2ccccc2OCC(=O)N1Cc1ccccn1 (stereo not given),3.21%
13,N#Cc1cccc(NC(=O)COC(=O)c2ccccc2C(=O)c2ccc(Cl)c([N+](=O)[O-])c2)c1,-99.2% (active)
14,CCc1nn(CC(=O)Nc2cc(C)cc(C)c2)c(=O)c2cc3sccc3n12,-8.76%
15,CCC(c1nc2ccccc2[nH]1)n1c(=O)c(-c2cccs2)nc2ccccc21 (stereo not given),-2.85%
16,CCOc1ccccc1C(=O)NC1(C(F)(F)F)NC(=O)N(CCc2ccc(OC)c(OC)c2)C1=O (stereo not given),-4.49%
17,COCCNC(=S)N(CCc1c(C)[nH]c2ccc(C)cc12)Cc1cccnc1,5.87%
18,COCCCNC(=O)/C(C#N)=C/c1c(N2CCCCCC2)nc2ccccn2c1=O,-37.9%
19,CC(=O)NC(CC(=O)Nc1ccc(S(=O)(=O)N2CCOCC2)cc1)c1ccccc1 (stereo not given),0%
20,CC(=O)Nc1ccc(S(=O)(=O)N2CCC(C(=O)NC3CC3)CC2)cc1,6.71%
21,O=C(c1ccc(CN2CCOCC2)cc1)N1CCN(c2ccccc2F)CC1,16.2%
22,c1ccc(Cn2nnc3c(NCC4CC4)ncnc32)cc1,30.2%
23,CCOc1ccc(S(=O)(=O)Nc2ccncc2)c(C)c1C,-26.1%

row,SMILES,"activity change, negative = inhibition"
1,COC(=O)c1ccc(NC(=S)NN2CCOCC2)cc1,35.3%
2,CCC(C)NCCOCCOc1ccc(Br)cc1C (stereo not given),-37.4%
3,Clc1ccc(CSc2nncn3c2cc2occc23)cc1,-20.2%
4,O=C(C[C@H]1CC[C@H]2[C@@H](COC[C@H](O)CN2C(=O)c2ccccn2)O1)N1CCN(c2ccccc2)CC1,-65.2% (active)
5,Cc1ccc(NC(=O)c2cn3c4c(ccc(Cl)c4c2=O)OC(C)C3)cc1C (stereo not given),0.532%
6,Cc1cccc(OC(C)C(=O)N2CCc3ccccc3C2)c1 (stereo not given),-31.1%
7,O=C(O)C1CSC(c2cccnc2)N1 (stereo not given),-2.83%
8,CCCCOc1ccc(NC(=O)c2cc3c(n(-c4ccc(Cl)cc4)c2=O)CCCC3=O)cc1,14.9%
9,COc1ccc(C)cc1NC(=O)CCc1c(C)nn(-c2ccc(N3CCOCC3)nn2)c1C,39.1%
10,Cc1ccc(CN2CCCn3nc(C(=O)NCc4ccccc4Cl)cc3C2=O)cc1,-16.2%
11,Cn1c(N)c(C(=O)COC(=O)c2ccc3ccccc3c2)c(=O)n(C)c1=O,7.39%
12,COc1cc(CNCCSc2nnnn2C)ccc1OCc1c(F)cccc1Cl,-60.3% (active)
13,COc1ccc(-c2onc(C)c2C)cc1S(=O)(=O)NCC1CCN(Cc2cccc(F)c2)CC1,0%
14,COc1ccccc1CNC(=O)NCc1noc2ccc(C)cc12,-4.73%
15,N#CCCN(CCC#N)c1nnc(-c2ccccc2)s1,3.02%
16,Cc1ccc(Cl)cc1N1CCN(C(=O)C2CCC(CNS(=O)(=O)c3cccs3)CC2)CC1 (stereo not given),-25.7%
17,CCOC(=O)c1cc(-c2ccccc2)n(-c2cccc(C(=O)Nc3cc(OC)cc(OC)c3)c2)c1C,0%
18,CCOC(=O)c1c(C)[nH]c(C)c1S(=O)(=O)N1CCC(C(=O)Nc2ccc(C)c(Cl)c2)CC1,1.11%
19,O=C(Cc1ccc(Cl)cc1)NCCN1CCN(C(=O)Cc2ccc(Cl)cc2)CC1,-18.4%
20,Cc1ccc(Cl)cc1NC(=O)C1CCN(S(C)(=O)=O)CC1,22%
21,CC1=C(C(=O)OC(C)(C)C)C(c2ccc(Br)cc2)NC(=O)N1CCCC(=O)O (stereo not given),-18.5%
22,CCOc1ccccc1NC(=O)c1ccc2c(c1)CCN2S(=O)(=O)c1ccc(C)cc1,18.6%
23,COc1ccc(S(=O)(=O)NCc2ccc(C(=O)N(C)Cc3ccco3)cc2)cc1,-13.3%

row,SMILES,"activity change, negative = inhibition"
1,COC(=O)[C@H](CCSC)NC(=O)Nc1ccc(OC)cc1,10.5%
2,COc1cc(OC)cc(-c2nc3ccccc3c(=O)n2NC(=O)c2cccnc2Cl)c1,-24.5%
3,O=C(CSc1oc(-c2ccc(F)cc2)nc1S(=O)(=O)c1ccc(Br)cc1)NC1CCCCC1,5.22%
4,O=C1C=C[C@]23OCCC[C@@]2(CCCO)CCCC3=C1,-2.29%
5,COc1ccc(C)cc1NC(=O)CN1c2cccc3cccc(c23)S1(=O)=O,-63.9% (active)
6,COc1ccc(CCNC(=O)c2c3c(nc4ccccc24)C(=O)N(C2CCCCC2)C3)cc1OC,-6.18%
7,Cc1nn(-c2ccccc2)c(C)c1NC(=O)COc1ccc(Cl)cc1Cl,-98.7% (active)
8,O=C(CSc1nc2nccnc2c(=O)n1Cc1cccs1)Nc1ccccc1F,-31.3%
9,CC(=O)c1cc(CN2CCC(C(=O)Nc3cccc(-c4cscn4)c3)CC2)cs1,-30.7%
10,COc1cc(Cl)c(NC(=O)CC(C)S(=O)(=O)c2cc3c(cc2C)NC(=O)CO3)c(OC)c1 (stereo not given),-4.28%
11,COc1ccc(CCNS(=O)(=O)c2cc(-c3cc(C)no3)ccc2C)cc1OC,0%
12,COc1ccc(CNc2nc(-c3ccc(Cl)cc3)nn2C(=O)c2ccccc2)cc1,1.03%
13,COc1ccc(-n2c(=O)c3c(c4cc(OC)ccc4n3C)n(Cc3cccc(C)c3)c2=O)cc1,-5.82%
14,C=CCSC1=C(C#N)C(c2cc(Br)c(O)c(OC)c2)CC(=O)N1 (stereo not given),-10.5%
15,COc1ccc(NC(=O)CN(C)C(=O)c2n[nH]c3ccccc23)cc1,5.1%
16,O=C(CCC1N=C2c3ccccc3N=C(SCc3ccccc3F)N2C1=O)NCCc1ccccc1 (stereo not given),-29%
17,COc1ccc(-c2cc(C(F)(F)F)nc(SCC(=O)N(C)Cc3ccccc3)n2)cc1OC,-16.1%
18,CC(=O)c1ccc(N2CCN(c3nc4c(S(=O)(=O)c5ccccc5)nnn4c4ccc(Cl)cc34)CC2)cc1,8.15%
19,COc1ccc(-c2cc(=O)oc3cc(OCC(=O)N(C)C4CCS(=O)(=O)C4)ccc23)cc1 (stereo not given),4.48%
20,Cc1no[n+]([O-])c1COc1ccccc1/C=C1\NC(=S)NC1=O,-83.4% (active)
21,COc1cccc(C(=O)NC2=NC(c3ccc(N(C)C)cc3)CC(=O)N2)c1 (stereo not given),1.4%
